Screening data from PubChem.
NTR1 agonist – agonists of human NTR1, primary screen, imaging, U2OS cells, beta-arrestin-GFP, high content. Neurotensin receptor type 1 (Homo sapiens), P30989. activation, % at 20 µM. AID 493036, 2011. 330,000 compounds, 0.17% hits. NTR1-U2OS beta-arrestin-GFP spot imaging, agonist mode;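 active = activation at or above 40% of the spot to cytoplasm intensity ratio, with at least 20 cells analyzed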;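 note: 0% = DMSO without peptide and 100% = 100 nM NTR1 peptide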
VLA-4 inh – inhibition in human VLA-4 binding assay, primary screen, VLA-4 allosteric modulator project, MLPCN library, flow cytometry, VLA-4 expressing cells; Integrin alpha-4 (Homo sapiens), P13612; ligand binding flow cytometry; inhibition, % (about 7 µM as worked out from the volumes in the protocol); 330,000 compounds, 0.2% hits; AID 2557, 2010; in the data active = inhibition above about 50%
Pemphigus Ab inh – inhibitors of pemphigus antibody binding to DSG3, primary screen, biochemical, bead-based, flow cytometry, scFv-GFP. Desmoglein-3 (Homo sapiens), P32926. DSG3-coupled beads, scFv-anti-DSG3-GFP binding; hits give low values. binding (percent of control), % at 10 µM. 310,000 compounds, 0.48% hits. AID 588358, 2011;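 active = binding more than 3 SD below its plate's average and above zero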;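 note: hits lower antibody fragment binding to DSG3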
AI-2 QS modul – Vibrio harveyi AI-2 quorum sensing modulators, primary screen, JMH597 strain, luminescence/OD600 ratio. Vibrio harveyi JMH597 AI-2 luminescence/OD600 ratio, 9 h; hits give low values; strain lacks LuxN and CqsS sensors; 0 = neutral-control median. activity change, % at 7.5 µM. 300,000 compounds, 0.4% hits. AID 2094, 2009; in the data active = activity change below about -75%, passing the limit was not always enough;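 note: luminescence divided by OD600 gain over 9 h not by final OD600 alone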
VLA-4 allo CP – retest of VLA-4 allosteric modulators, confirmation, cell-based, cherry-picked plates, U937, HUTS-21 LIBS antibody. inhibition, % at 6.7 µM. U937 cells, HUTS-21 LIBS mAb binding, flow cytometry; LDV ligand present at threefold Kd. shares compounds with VLA-4 inh. 1,300 compounds, 2% hits. AID 2813, 2010; in the data active = inhibition above about 40%;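 note: 0% = ligand without compound and 100% = no ligand background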
* hit, by the source's call. Compounds with a hit are over-represented: about 1.1% of the library has one in this group of screens.

Screening Cc1cc(OC(=O)c2c(Cl)cc(Cl)cc2Cl)nc(C)n1 returned NTR1 agonist 0, VLA-4 inh 14, Pemphigus Ab inh 96 and AI-2 QS modul 15.
Screening COc1ccc(C(CCNC(C)c2ccccc2)C(C)C)cc1 (stereo unspecified) returned NTR1 agonist 1, VLA-4 inh -1, Pemphigus Ab inh 101 and AI-2 QS modul 7.
Screening CC(=O)Nc1cccc(C(=O)NC(C)c2ccc(S(N)(=O)=O)cc2)c1 (stereo unspecified) returned NTR1 agonist 0, VLA-4 inh 12, Pemphigus Ab inh 105 and AI-2 QS modul 7.
Screening Cc1cc(/C=C2/NC(=O)N(c3ccccc3)C2=O)c(C)n1-c1cccnc1 returned NTR1 agonist -1, VLA-4 inh 43, Pemphigus Ab inh 101, AI-2 QS modul 10 and VLA-4 allo CP -11.
For COCCCN(C(=O)CCOc1ccc(C(C)(C)C)cc1)c1c(N)n(Cc2ccccc2)c(=O)[nH]c1=O the results were NTR1 agonist 1, VLA-4 inh 16, Pemphigus Ab inh 104 and AI-2 QS modul 38.
`COC(=O)COc1ccc(NC(=O)C(c2ccccc2)c2ccccc2)cc1` gave NTR1 agonist 9, VLA-4 inh 50*, Pemphigus Ab inh 103, AI-2 QS modul -6 and VLA-4 allo CP 14.
`CCOC(=O)NC(=O)/C(C#N)=C/c1ccc(N(C)C)cc1` gave NTR1 agonist -1, VLA-4 inh -16, Pemphigus Ab inh 102, AI-2 QS modul 5 and VLA-4 allo CP 2.
`O=S(=O)(Nc1ncccn1)c1ccccc1` gave NTR1 agonist 0, VLA-4 inh 15, Pemphigus Ab inh 98, AI-2 QS modul 23 and VLA-4 allo CP 3.
`O=C1Nc2ccccc2O/C1=C\c1c(F)cccc1Cl` gave NTR1 agonist 5, VLA-4 inh 49, Pemphigus Ab inh 96, AI-2 QS modul 10 and VLA-4 allo CP -18.
For CCOC(=O)N/N=C/c1cn(CCCOc2ccccc2)c2ccccc12 the results were NTR1 agonist 4, VLA-4 inh 14, Pemphigus Ab inh 97 and AI-2 QS modul 18.
For CC(=O)NC(=S)Nc1ccc(NC(=O)c2cccs2)cc1 the results were NTR1 agonist 2, VLA-4 inh 43, Pemphigus Ab inh 105, AI-2 QS modul 7 and VLA-4 allo CP -11.
`COCCNC(=O)c1ccccc1NC(=O)COc1ccccc1` gave NTR1 agonist 3, VLA-4 inh -2, Pemphigus Ab inh 105, AI-2 QS modul 13 and VLA-4 allo CP -19.
O=C(CC1SCCNC1=O)Nc1ccccc1Cl (stereo unspecified) was read as NTR1 agonist 0, VLA-4 inh 59*, Pemphigus Ab inh 122, AI-2 QS modul 19 and VLA-4 allo CP 2.
Screening O=C(COC(=O)c1cc2ccccc2cc1O)Nc1ccccc1F returned NTR1 agonist 2 and VLA-4 inh -2.
`CCO[C@H]1OC(C(=O)Nc2ccccc2)=C[C@@H](C)[C@@H]1CCCO` gave NTR1 agonist 0, VLA-4 inh 91*, Pemphigus Ab inh 100, AI-2 QS modul 11 and VLA-4 allo CP -6.
`O=C(NCCc1nc2ccccc2[nH]1)/C(=C/c1ccco1)NC(=O)c1ccc(Br)o1` gave NTR1 agonist 2, VLA-4 inh 40, Pemphigus Ab inh 102, AI-2 QS modul 6 and VLA-4 allo CP -3.
`CN(C)c1ccc(C(=O)OCC(=O)Nc2ccc(S(N)(=O)=O)cc2)cc1` gave NTR1 agonist 1, VLA-4 inh 1, Pemphigus Ab inh 106, AI-2 QS modul 1 and VLA-4 allo CP 2.
O=S(=O)(c1ccc(F)cc1)c1nc(-c2ccco2)oc1NCCCn1ccnc1 was read as Pemphigus Ab inh 106.
CSc1cccc(N2C(=O)C3CCCN3C2=S)c1 (stereo unspecified) was read as NTR1 agonist 0, VLA-4 inh 47, Pemphigus Ab inh 95, AI-2 QS modul 19 and VLA-4 allo CP -13.
For COc1cc(SC)ccc1C(=O)Nc1ncc(Cl)cc1Cl the results were NTR1 agonist 0, VLA-4 inh 55*, Pemphigus Ab inh 87, AI-2 QS modul 6 and VLA-4 allo CP 7.
Fc1ccc2nc(Nc3nc4c(F)cccc4s3)sc2c1 was read as NTR1 agonist 9, VLA-4 inh 53*, AI-2 QS modul 5 and VLA-4 allo CP 0.
`Cc1ccc(-c2nnc(N)s2)cc1` gave NTR1 agonist 1, VLA-4 inh 46, AI-2 QS modul 8 and VLA-4 allo CP -4.
`Cc1ccc(NC(=O)Cn2c(=O)oc3ccccc32)c(C)c1` gave NTR1 agonist 1, VLA-4 inh 2, Pemphigus Ab inh 100, AI-2 QS modul 7 and VLA-4 allo CP -11.
Screening O=C(c1ccc(CN2CCc3ccccc3C2)cc1)N1CCN(c2ccccc2)CC1 returned NTR1 agonist 0, VLA-4 inh 46, AI-2 QS modul 23 and VLA-4 allo CP -7.
Screening COC(=O)c1c(NC(=O)C2c3ccccc3Oc3ccccc32)sc(C)c1C returned NTR1 agonist 1, VLA-4 inh 10, AI-2 QS modul 4 and VLA-4 allo CP 8.
`O=C(O)CCCC(=O)Nc1ccc(N=Nc2ccccc2)cc1` gave NTR1 agonist -1, VLA-4 inh 5, Pemphigus Ab inh 92 and AI-2 QS modul 30.
Screening O=[N+]([O-])c1ccc(CCn2ccnc2)cc1 returned NTR1 agonist -2, VLA-4 inh 41, Pemphigus Ab inh 97, AI-2 QS modul 6 and VLA-4 allo CP -5.
`COc1ccc(C(=O)c2cc([N+](=O)[O-])ccc2N2CCOCC2)cc1` gave VLA-4 inh 31, Pemphigus Ab inh 92, AI-2 QS modul 9 and VLA-4 allo CP 47*.
COc1cc(/C=C/C(=O)O)cc(OC)c1O was read as NTR1 agonist 0, VLA-4 inh 60*, Pemphigus Ab inh 115, AI-2 QS modul 2 and VLA-4 allo CP -9.
Screening O=S(=O)(c1ccccc1)N1CCN(c2cccc(Cl)c2)CC1 returned NTR1 agonist 2, VLA-4 inh 17, Pemphigus Ab inh 118 and AI-2 QS modul 5.
`O=C(Nc1ccccc1Cl)Nc1ccccc1Cl` gave NTR1 agonist 1, VLA-4 inh 15, Pemphigus Ab inh 97, AI-2 QS modul 8 and VLA-4 allo CP 5.
`COc1ccc(OC)c(/C=N/c2c(-c3ccc(O)c(OC)c3)nc3ccccn23)c1` gave NTR1 agonist 0, VLA-4 inh 51*, Pemphigus Ab inh 96, AI-2 QS modul 13 and VLA-4 allo CP 5.
Screening COC(=O)c1ccc(/C=N/n2c(C)nc3ccccc3c2=O)cc1 returned NTR1 agonist 0, VLA-4 inh 41, Pemphigus Ab inh 87, AI-2 QS modul 20 and VLA-4 allo CP -4.
